Laboratory results as given in PMC7862700, “An all-to-all approach to the identification of sequence-specific readers for epigenetic DNA modifications on cytosine”.

Each sequence was assayed against T1, FLI1 (Homo sapiens, UniProt Q01543 1-452) (assay: DAPPL (digital affinity profiling via proximity ligation, sequencing); 10 mM Tris-HCl pH 7.5, 50 mM NaCl, 1 mM DTT, 4% glycerol, room temperature, 30 min; GST-TFs on glutathione beads, 16-mer random dsDNA library, 0.1% formaldehyde crosslink after washing; high values mean tight binding). Conditions: protein: recombinant; tags: N-terminal GST; dsDNA, one strand shown.
T1 sequence: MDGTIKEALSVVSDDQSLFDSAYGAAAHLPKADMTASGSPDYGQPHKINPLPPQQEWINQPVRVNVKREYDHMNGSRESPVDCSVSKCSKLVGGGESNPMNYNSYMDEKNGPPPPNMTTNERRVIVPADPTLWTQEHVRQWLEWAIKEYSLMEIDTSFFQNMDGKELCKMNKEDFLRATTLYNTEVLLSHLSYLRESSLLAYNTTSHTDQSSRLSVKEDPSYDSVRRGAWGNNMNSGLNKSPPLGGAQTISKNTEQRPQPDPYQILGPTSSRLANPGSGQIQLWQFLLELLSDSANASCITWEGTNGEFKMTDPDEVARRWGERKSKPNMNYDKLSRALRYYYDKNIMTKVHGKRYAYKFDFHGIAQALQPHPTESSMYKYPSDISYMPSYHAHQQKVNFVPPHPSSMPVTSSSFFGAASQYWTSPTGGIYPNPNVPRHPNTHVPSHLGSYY
How it was run: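 Each value of binding signal is a hexamer's read frequency for a factor divided by the same hexamer's frequency in the tag-only sample. Barcoded, bead-captured GST fusions of human transcription factors made in yeast were pooled with that sample and incubated with 200 nmole of a random double-stranded 16-mer DNA library in Tris/NaCl/DTT/glycerol buffer at room temperature for 30 min. Washing, 0.1% formaldehyde crosslinking, proximity ligation, PCR and Illumina NextSeq500 sequencing followed.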

| Sequence | binding signal |
| --- | --- |
| GTGCTC | 1.26 fold enrichment (6-mer frequency, TF over GST control) |
| CTTGAA | 1.16 fold enrichment (6-mer frequency, TF over GST control) |
| GATTTG | 1.24 fold enrichment (6-mer frequency, TF over GST control) |
| GCGTTC | 1.07 fold enrichment (6-mer frequency, TF over GST control) |
| TCTGTG | 1.17 fold enrichment (6-mer frequency, TF over GST control) |
| GAAGTA | 1.88 fold enrichment (6-mer frequency, TF over GST control) |
| TACGGA | 1.26 fold enrichment (6-mer frequency, TF over GST control) |
| ACACAC | 1.24 fold enrichment (6-mer frequency, TF over GST control) |
| GCTGAA | 1.14 fold enrichment (6-mer frequency, TF over GST control) |
| TCACAA | 1.18 fold enrichment (6-mer frequency, TF over GST control) |
| GCGCCT | 1.09 fold enrichment (6-mer frequency, TF over GST control) |
| CTGGAC | 1.16 fold enrichment (6-mer frequency, TF over GST control) |
| GTATAC | 1.28 fold enrichment (6-mer frequency, TF over GST control) |
| TATTTC | 2.04 fold enrichment (6-mer frequency, TF over GST control) |
| CCGAAA | 1.25 fold enrichment (6-mer frequency, TF over GST control) |
| ACCTTG | 1.27 fold enrichment (6-mer frequency, TF over GST control) |
| CAACAC | 1.13 fold enrichment (6-mer frequency, TF over GST control) |
| GTATAA | 1.02 fold enrichment (6-mer frequency, TF over GST control) |
| TCGATG | 1.04 fold enrichment (6-mer frequency, TF over GST control) |
| GGCCTA | 1.15 fold enrichment (6-mer frequency, TF over GST control) |

| Sequence | binding signal |
| --- | --- |
| AAGCAC | 1.14 fold enrichment (6-mer frequency, TF over GST control) |
| CGATCG | 1.18 fold enrichment (6-mer frequency, TF over GST control) |
| ACTCGC | 1.19 fold enrichment (6-mer frequency, TF over GST control) |
| CTGTCC | 1.34 fold enrichment (6-mer frequency, TF over GST control) |
| TTAGCG | 1.05 fold enrichment (6-mer frequency, TF over GST control) |
| TAATGA | 1.09 fold enrichment (6-mer frequency, TF over GST control) |
| GGTAAT | 1.15 fold enrichment (6-mer frequency, TF over GST control) |
| TATCGC | 1.13 fold enrichment (6-mer frequency, TF over GST control) |
| TGCGCA | 1.17 fold enrichment (6-mer frequency, TF over GST control) |
| CCGGGT | 1.2 fold enrichment (6-mer frequency, TF over GST control) |
| TCTATG | 1.12 fold enrichment (6-mer frequency, TF over GST control) |
| ATTGCT | 1.24 fold enrichment (6-mer frequency, TF over GST control) |
| ATGTGC | 1.05 fold enrichment (6-mer frequency, TF over GST control) |
| TTTCCT | 2.49 fold enrichment (6-mer frequency, TF over GST control) |
| GCTCTG | 1.18 fold enrichment (6-mer frequency, TF over GST control) |
| ATAGCT | 1.13 fold enrichment (6-mer frequency, TF over GST control) |
| CCCTGT | 1.18 fold enrichment (6-mer frequency, TF over GST control) |
| AATCAG | 1.1 fold enrichment (6-mer frequency, TF over GST control) |
| CGAAGC | 1.39 fold enrichment (6-mer frequency, TF over GST control) |
| CCGCGT | 1.29 fold enrichment (6-mer frequency, TF over GST control) |
